Molecules are shown by their SMILES. Values joined by “and” are separate entries in the source; they are usually repeats but may differ in a detail not shown here. Equal entries are not always repeated. Records with an inconclusive call do not appear. Active and inactive are the calls of the source. Calls come from the whole dose curve; as a rule, active = well fitted curve in the direction sought with a large enough effect; inconclusive = small, poorly fitted or top-dose-only effect, or another doubt; inactive = no such curve, though single readings can be large; an effect the other way counts as inactive or inconclusive.

The target in test [1] is Cellular tumor antigen p53 (Homo sapiens) (UniProt P04637). In words: Primary qHTS for small molecule compounds that upregulate eGFP-tagged delta133p53alpha (in N-terminal) cells. (AID 2060322).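 For activation: cells pre-induced with doxycycline then dosed without doxycycline; 0% = DMSO vehicle and 100% = reference activator.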 Note: nearly all actives have a fitted effect of over 75% in size. Note: potency is the fitted concentration of half-maximal effect. The settings on record: NCI-H358 eGFP-delta133p53alpha fluorescence, 24 h; activation: active compounds read high. An outline of the steps: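 NCI-H358 cells pre-induced 24 h with 10 ng/ml doxycycline for eGFP-delta133p53alpha, plated dox-free and exposed 24 h at 37C to titrated compounds. Fixed, Hoechst-stained; gated GFP peak intensity by laser scanning cytometry, normalized to DMSO (0%) and 57.5 uM 5-azacytidine (100%).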
Chain of Cellular tumor antigen p53 (Homo sapiens) (P04637 whole entry, looked up): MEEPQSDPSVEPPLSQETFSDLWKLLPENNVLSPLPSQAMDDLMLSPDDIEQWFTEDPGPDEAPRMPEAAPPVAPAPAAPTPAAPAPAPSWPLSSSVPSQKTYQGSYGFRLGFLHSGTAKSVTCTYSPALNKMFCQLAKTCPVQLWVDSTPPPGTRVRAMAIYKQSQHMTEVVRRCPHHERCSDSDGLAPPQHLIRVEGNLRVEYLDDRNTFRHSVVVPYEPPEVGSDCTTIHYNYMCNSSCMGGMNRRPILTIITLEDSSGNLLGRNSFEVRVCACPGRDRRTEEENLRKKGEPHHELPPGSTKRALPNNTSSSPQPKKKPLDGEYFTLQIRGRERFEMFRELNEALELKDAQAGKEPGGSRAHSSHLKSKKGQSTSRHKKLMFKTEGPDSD
For orientation: Quantitative high-throughput screening tests each substance at several concentrations.

Test [2] addresses Aldehyde dehydrogenase, mitochondrial (Homo sapiens) (UniProt P05091). In words: qHTS for Inhibitors of the Aldehyde Dehydrogenase Family (ALDH2) Primary screen (AID 2061308).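 Note: plate controls were vehicle for no effect and reference inhibitor for full effect; nearly all actives have a fitted effect of over 55% in size.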 The settings on record: ALDH2 enzyme inhibition qHTS, 1536-well; series mostly up to 56 µM.
The target in test [3] is Retinaldehyde dehydrogenase 3 (Homo sapiens) (UniProt P47895). Put plainly: qHTS for Inhibitors of the Aldehyde Dehydrogenase Family (ALDH1A3) Confirmatory screens (AID 2061311). Note: nearly all actives have a fitted effect of over 60% in size. Note: potency is the fitted concentration of half-maximal effect. Particulars: ALDH inhibition qHTS; series mostly up to 46 µM.
Test [4] deals with Retinal dehydrogenase 2 (Homo sapiens) (UniProt O94788). In words: qHTS for Inhibitors of the Aldehyde Dehydrogenase Family (ALDH1A2) Confirmation screens (AID 2061314). Note: % is set by controls: 0 for no effect and ±100 for the full control effect; nearly all actives have a fitted effect of over 65% in size. The settings on record: ALDH1A2 enzyme inhibition qHTS confirmation; series mostly up to 45.9 µM.
For test [5], the target named is Retinaldehyde dehydrogenase 3 (Homo sapiens) (UniProt P47895). Put plainly: qHTS for Inhibitors of the Aldehyde Dehydrogenase Family (ALDH1A3) Primary screen (AID 2061315).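 Note: plate controls were DMSO vehicle for no effect and reference inhibitor for full effect.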 The settings on record: ALDH inhibition qHTS; series mostly up to 56 µM.
For test [6] the target is unchanged. Put plainly: qHTS for Inhibitors of the Aldehyde Dehydrogenase Family (ALDH1A3) Validation screen (AID 2061312). Note: nearly all actives have a fitted effect of over 45% in size. Note: potency is the fitted concentration of half-maximal effect. The settings on record: ALDH1A3 enzyme inhibition qHTS validation, fluorescence; series mostly up to 84.7 µM.
Test [7] addresses Aldehyde dehydrogenase 1A1 (Homo sapiens) (UniProt P00352). In words: qHTS for Inhibitors of the Aldehyde Dehydrogenase Family (ALDH1A1) Confirmatory screens (AID 2061316). Note: potency is the fitted concentration of half-maximal effect; nearly all actives have a fitted effect of over 65% in size. Particulars: ALDH inhibition qHTS; series mostly up to 47.3 µM.
The nature of test [8]: BET inhibitor-based combinations targeting novel dependencies in MECOM-rearranged (r) AML: SET-2 cell line (AID 2202231).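 Note: plate controls were DMSO treated cells for no effect and wells without cells for full effect; nearly all actives have a fitted effect of over 35% in size.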 Particulars: SET-2 AML cells viability, CellTiter-Glo luminescence, 48 h; viability: active compounds read low, concentration not given here. An outline of the steps:
(§1)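 Here, 11-point titrations of each agent were applied to 500 seeded cells and incubated 48 hr; CellTiter-Glo signal, scaled against DMSO and empty wells, was integrated as AUC, then Z-scored within the individual line.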
(ATP-based viability assays read luminescence as a measure of living cells.)

Test [9] is described as follows: BET inhibitor-based combinations targeting novel dependencies in MECOM-rearranged (r) AML: UCSD-AML1 cell line (AID 2202235).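 Note: plate controls were DMSO vehicle wells for no effect and blank wells for full effect; nearly all actives have a fitted effect of over 40% in size.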 The settings on record: UCSD-AML1 AML cells viability, CellTiter-Glo, 48 h; series mostly up to 46 µM. An outline of the steps: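 Normalized to DMSO and empty-well controls, the luminescence data from CellTiter-Glo after 48 hr drug exposure were fitted across 11 concentrations. Reported metrics are area under the dose-response curve and its Z-transformed form.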

Test [10] in a line: BET inhibitor-based combinations targeting novel dependencies in MECOM-rearranged (r) AML: AML-191 cell line (AID 2202236;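 note: plate controls were vehicle wells for no effect and wells without cells for full effect; nearly all actives have a fitted effect of over 35% in size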). The settings on record: AML-191 viability, CellTiter-Glo luminescence, 48 h; series mostly up to 46 µM. An outline of the steps:
as §1

In the case of `C/C(=C\CC/C(C)=C/CC[C@]1(C)CCc2cc(O)cc(C)c2O1)CC/C=C(\C)C(=O)O`, the activation in test [1] is -5.36% (inactive). Further, the Potency result in test [2], in [3], in test [4] and in [5] was “inactive” in each case.
Turning to `COc1cc(C(=O)OC[C@H]2O[C@@H](Oc3ccccc3/C=C/C(=O)O)[C@H](O)[C@@H](O)[C@@H]2O)cc(OC)c1OC`, in test [1], the activation was 1.53% (inactive). The Potency entry in test [2] was “inactive”. For the same molecule, the Potency in test [3] is 9.79 µM (active).
In the case of `COc1ccc(CC2C(=O)NC(C)C(=O)N(C)C3Cc4ccc(cc4)Oc4cc(ccc4OC4OC(CO)C(O)C(O)C4O)CC(C(=O)NC(C)C(=O)NC(C)C(=O)N2C)N(C)C3=O)cc1` (stereo unspecified), the Potency in test [1] is 5.09 µM (active); in test [3], 4.78 µM (active). For the same molecule, the Potency entry in test [2] is “inactive”.
Take `CNC(=S)NS(=O)(=O)c1cc(CCNC(=O)c2cc(Cl)ccc2OC)ccc1OC`: the activation in test [1] was -6.68% (inactive). In addition, the Potency entry in [2], in test [3], in [6], in test [4] and in test [5] was “inactive” in each case. Also, the Potency in test [7] is 11.3 µM (active).
One may read the viability as the share of living cells, or the viability signal relative to a control. Consider `Cc1nn(C)c2c1C(c1ccc(C(F)(F)F)cc1)C(C#N)=C(N)O2` (stereo unspecified), for which the activation in [1] is -5.25% (inactive) and 36.9% (inactive). The Potency result in [2], in [3], in test [9] and in test [10] was “inactive” in each case. The Potency in test [6] is 6.31 µM (active). In addition, in [8], the viability is 87.6% (inactive).
Regarding `CC1=CC(=O)CC(C)(C)C1CO[C@@H]1O[C@H](CO)[C@@H](O)[C@H](O)[C@H]1O` (stereo partly specified), the activation in test [1] was 6.25% (inactive). Also, the Potency result in [2] is “inactive”.
On the same counts, the results for `COc1cc(Nc2ccc([N+](=O)[O-])cc2C(=O)O)cc2ccccc12` are -11.9% (inactive) and “inactive”.
Take `C[C@@H]1O[C@@H](O[C@H]2[C@H](O[C@H]3[C@H](O[C@H]4CC[C@@]5(C)C(CC[C@]6(C)C5CC=C5[C@@H]7CC(C)(C(=O)O)C[C@@H](O)[C@]7(C)CC[C@]56C)[C@@]4(C)CO)O[C@H](C(=O)O)[C@@H](O)[C@@H]3O)O[C@H](CO)[C@H](O)[C@@H]2O)[C@H](O)[C@H](O)[C@H]1O` (stereo partly specified): in test [1], the activation is -0.893% (inactive). The Potency result in test [2] is “inactive”.

For the origin of these results see PubChem BioAssay (NCATS).
